In publication PMC4336329 (PLoS ONE, 2015):
In all, about 310,000 compounds went through this assay and about 14,000 (4.5%) showed an effect of 50% or more. Effects have a minus sign here. The sample as a whole holds a higher share of strong results than the screen did.

These compounds were tested against human ether-à-go-go-related gene (hERG) potassium channel (human, UniProt Q12809) (assay: primary screen, population patch clamp on CHO cells stably expressing hERG; higher = less effect of the substance).
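Note: peak tail current of the secondary pulse compared with the same well before compound.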

Chain of human ether-à-go-go-related gene (hERG) potassium channel (Q12809 whole entry, looked up): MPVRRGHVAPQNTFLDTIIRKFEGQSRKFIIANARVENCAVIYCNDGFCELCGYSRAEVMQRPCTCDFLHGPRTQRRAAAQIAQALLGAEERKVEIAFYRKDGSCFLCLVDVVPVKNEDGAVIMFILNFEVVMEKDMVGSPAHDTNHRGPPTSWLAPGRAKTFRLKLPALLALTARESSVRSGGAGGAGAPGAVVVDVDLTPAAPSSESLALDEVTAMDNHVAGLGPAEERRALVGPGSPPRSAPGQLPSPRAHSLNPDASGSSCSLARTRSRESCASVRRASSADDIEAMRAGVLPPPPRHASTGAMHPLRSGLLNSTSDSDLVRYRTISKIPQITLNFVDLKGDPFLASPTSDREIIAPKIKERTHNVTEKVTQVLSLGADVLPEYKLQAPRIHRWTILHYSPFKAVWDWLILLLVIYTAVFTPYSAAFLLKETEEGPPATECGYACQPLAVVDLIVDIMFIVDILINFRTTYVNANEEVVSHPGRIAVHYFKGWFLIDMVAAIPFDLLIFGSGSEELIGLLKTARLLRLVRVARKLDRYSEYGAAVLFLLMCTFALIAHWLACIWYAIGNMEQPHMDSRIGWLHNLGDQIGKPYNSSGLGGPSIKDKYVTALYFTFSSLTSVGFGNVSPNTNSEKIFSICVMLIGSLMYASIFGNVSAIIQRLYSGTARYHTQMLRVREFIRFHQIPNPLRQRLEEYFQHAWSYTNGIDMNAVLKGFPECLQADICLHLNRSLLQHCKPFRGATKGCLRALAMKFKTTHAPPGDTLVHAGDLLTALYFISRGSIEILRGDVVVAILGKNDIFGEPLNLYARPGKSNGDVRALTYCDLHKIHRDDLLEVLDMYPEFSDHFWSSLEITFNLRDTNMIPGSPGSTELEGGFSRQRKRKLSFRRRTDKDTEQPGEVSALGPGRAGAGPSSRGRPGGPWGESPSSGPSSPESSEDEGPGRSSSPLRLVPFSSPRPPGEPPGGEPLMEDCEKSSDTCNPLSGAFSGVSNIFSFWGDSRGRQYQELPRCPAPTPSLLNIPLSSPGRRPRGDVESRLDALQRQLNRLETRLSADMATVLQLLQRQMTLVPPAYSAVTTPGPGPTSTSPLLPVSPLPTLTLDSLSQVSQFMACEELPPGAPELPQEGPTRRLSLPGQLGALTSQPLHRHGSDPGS

SMILES	hERG current change (%, negative = inhibition) at 10uM [%]
Cc1nn(C)c(C)c1C(C)NC(=O)c1ccc(OC2CCN(Cc3ccccn3)CC2)cc1 (stereo not drawn)	18
Cc1ccc2oc(C(=O)N3CCN(Cc4ncccc4C)CC3)c(C)c2c1	-78.3
CCN(CC)C(=O)C(=O)N/N=C/c1ccc(F)cc1	18.7
Cc1ccc(C(=O)Nc2ccc(S(=O)(=O)Nc3ncccn3)cc2)cc1[N+](=O)[O-]	13.4
O=S(=O)(Nc1ccc(-c2ccc3nncn3n2)cc1)c1cccc(F)c1	18.1
CC1(C)CC(=O)CC2(C1)NCC(c1ccccc1Cl)c1c2[nH]c2ccccc12.Cl (stereo not drawn)	-51.4
COc1cc(Cl)c(C)cc1NC(=O)CN1CCN(C(=O)C2CC2)CC1	-59.6
CCOC(=O)C1=C(N)Oc2cc(C)[nH]c(=O)c2C1c1ccncc1 (stereo not drawn)	11.9
Cc1ccccc1N1CCN(C2CCCN(C(=O)COc3ccccc3)C2)CC1 (stereo not drawn)	-62.7
COc1cccc(/C=C/C(=O)NNC(=O)c2ccncc2)c1	-20.5
O=C(O)C1CCCN(S(=O)(=O)c2ccc(F)cc2)C1 (stereo not drawn)	20.4
Clc1ccc(Cl)c(OCCN2CCCC2)c1	-38.8
COc1ccc(NC(=O)CN(C)CC(=O)Nc2ccc(Cl)cc2[N+](=O)[O-])cc1	-48
N#Cc1ccc(N2CCOCC2)c([N+](=O)[O-])c1	-21.7
CN(CC(=O)Nc1ccc(Cl)cc1)C1CCCCC1	-10
CCCCN(CC)CCNC(=O)c1cc2c(-c3ccccc3F)nn(C)c2s1	-66.7
CCOc1ccc(-c2nnn(CC(=O)c3cc(OC)ccc3OC)n2)cc1	-7.91
O=C(c1ccc(S(=O)(=O)NCc2ccco2)cc1)N1CCN(Cc2ccccc2)CC1	2.86
O=C(NCc1nnc(SC/C=C/c2ccccc2)o1)c1ccco1	-5.97

SMILES	hERG current change (%, negative = inhibition) at 10uM [%]
Cl.Oc1ccccc1Nc1nc(NCc2ccco2)c2ccccc2n1	-29.3
Cc1ccc(Cn2ccc(NC(=O)c3cc(-c4ccc(Br)cc4)on3)n2)cc1	22.6
O=C1C=C(c2ccc3ncccc3c2)C[C@@H](c2ccc(F)cc2)C1	-62.5
O=C(NC1CC2CCCC(C1)N2Cc1ccccc1)c1cccc(Cl)c1 (stereo not drawn)	-57.9
CCOc1ccc(/C=N/NC(=O)c2[nH]c3ccc(C)cc3c2C)cc1	12.4
CCCn1c(=O)c2c(nc3n2CCCN3CCc2ccccc2)n(C)c1=O	-65.4
CCC(C(=O)OCc1csc(CC(=O)Nc2ccccc2C)n1)c1ccccc1 (stereo not drawn)	-6.51
COc1cccc(CNC(=O)CCNC(=O)N2CCn3c2nc2ccccc23)c1	-3.38
CN(C)CCCN(C(=O)c1ccc(S(=O)(=O)N(C)C2CCCCC2)cc1)c1nc2ccc(Br)cc2s1.Cl	2.39
COc1ccc(C(=O)NCc2ccon2)cc1OC1CCN(C(C)C)CC1	-45.6
CCCCN(C(=O)c1cccc(S(=O)(=O)N2CCCC2)c1)c1c(N)n(CCC)c(=O)[nH]c1=O	4.89
CC(=O)c1ccc(C(=O)N2CCCC(C(=O)c3cc(F)ccc3F)C2)s1 (stereo not drawn)	2.88
Cc1ccc(S(=O)(=O)Nc2ccc(C(=O)NCc3ccccn3)cc2)cc1	-7.17
COc1ccc2c(C)nc(Nc3nc(-c4ccccc4)cc(=O)[nH]3)nc2c1	2.47
CCOC(=O)c1cnc2c(OC)cccc2c1Oc1ccccc1	3.3
Cc1cc(C)c(C)c(S(=O)(=O)NCCN2CCOCC2)c1C	-9.48
Cc1cc(N2CCN(C(=O)Nc3ccccc3C#N)CC2)c2ccccc2n1	-72.9
O=C(CSc1cccc2cccnc12)N/N=C/c1cccc(O)c1	2.95
COC(=O)c1[nH]c2cccc(OC)c2c1NC(=O)CN1CC2(C)CC1CC(C)(C)C2 (stereo not drawn)	9.92

SMILES	hERG current change (%, negative = inhibition) at 10uM [%]
O=C(CC1C(=O)NCCN1C(=S)Nc1ccccc1)Nc1ccc2c(c1)OCCO2 (stereo not drawn)	-15.2
FC(F)Oc1ccc(NC(=S)N2CCN(Cc3ccccc3)CC2)cc1	-56
COc1ccc(Br)cc1/C=N/Nc1ccccn1	14.8
Cc1sc2nc(CN3CCCC3)nc(N3CCN(S(=O)(=O)c4ccccc4)CC3)c2c1C	-67
CN1/C(=C\C=Nc2cc(S(=O)(=O)N3CCOCC3)ccc2N2CCOCC2)C(C)(C)c2ccccc21	-71
CN(C)C=O.O=C(COC(=O)c1ccc(S(=O)(=O)N2CCCC2)cc1)Nc1cccnc1Cl	7.25
O=C(Nc1ccc(Br)cn1)c1cccc2ccccc12	12.2
O=C1c2cccc(OCC(=O)N3CCCc4ccccc43)c2CCN1Cc1ccc(Br)cc1	6.7
O=C(CSc1nnc(-c2c[nH]c3ccccc23)n1-c1ccc(F)cc1)NCc1ccco1	-22
O=C(O)C1=CC[C@@H](c2ccc(Cl)cc2)N(S(=O)(=O)c2ccc(Cl)cc2)[C@H]1c1ccc(F)cc1	4.97
CCOC(=O)C1(Cc2cccc(Cl)c2)CCCN(C(=O)c2cccc(C)n2)C1 (stereo not drawn)	-1.76
COc1ccc(C(O)P(=O)(OC2CCCCC2)c2ccc(N(C)C)cc2)cc1OC (stereo not drawn)	-7.44
O=C(CCc1nnc2ccc(NCc3ccc(F)cc3)nn12)NC1CCCC1	-0.461
CC(C)(C)OC(=O)CNC(=O)c1nc[nH]c1C(=O)N1CC[NH2+]CC1.[Cl-]	4.07
COC(=O)/C(=C1/Oc2ccc(C)cc2S1)C(F)(F)F	32.8
COc1ccc(NC(=O)C2CCCCN2N)cc1OCC(C)C.O=C(O)C(=O)O (stereo not drawn)	-5.25
CCCn1nc(C(=O)NCCc2ccc(S(N)(=O)=O)cc2)c2ccccc2c1=O	-15.8
CC1=Nc2ccccc2NC(=O)C1Sc1nnc(C)s1 (stereo not drawn)	-12.6
O=C(COC(=O)C1CC(=O)N(Cc2ccccc2)C1)Nc1ccc2c(c1)OCO2 (stereo not drawn)	5.98
